{
  "source": "paper PMC5700166",
  "data": [
    {"molecular_target": "T1, GST-Aq-NF-kB (Amphimedon queenslandica, UniProt A9Y5G7 2-389)", "T1 sequence": "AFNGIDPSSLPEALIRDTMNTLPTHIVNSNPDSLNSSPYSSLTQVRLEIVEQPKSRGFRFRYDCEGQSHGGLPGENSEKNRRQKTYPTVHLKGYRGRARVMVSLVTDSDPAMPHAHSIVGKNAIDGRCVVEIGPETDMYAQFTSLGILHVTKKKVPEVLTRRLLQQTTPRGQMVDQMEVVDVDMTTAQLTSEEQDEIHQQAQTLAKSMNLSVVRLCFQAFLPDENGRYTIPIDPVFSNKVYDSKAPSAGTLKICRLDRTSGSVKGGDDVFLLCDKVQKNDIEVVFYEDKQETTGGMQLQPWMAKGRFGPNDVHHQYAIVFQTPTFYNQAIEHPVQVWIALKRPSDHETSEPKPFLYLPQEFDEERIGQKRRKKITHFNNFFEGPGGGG", "test": "protein-binding microarray (PBM); PBM: ~300 nM protein, 6 mM HEPES pH 7.8, 80 mM KCl, 0.5 mM EDTA, 0.5 mM EGTA, 6% glycerol, 35 ng/ul poly-dIdC, 1% milk, 1 h, room temperature; Ap Aiptasia and Nv Nematostella (sea anemones) / Co Capsaspora / Aq Amphimedon (sponge) / Dm Drosophila / Hu human; RHD is the Rel homology domain; high values mean tight binding", "conditions": "dsDNA, one strand shown", "units": {"binding signal": "z-score"}, "values": [
      {"sequence": "CCGATTAACATCACGGAATATCCTGATGTTAATCGGGTCTTGATTCGCTTGACGCTGCTG", "binding signal": 1.48},
      {"sequence": "CCGATTAACATCAGAAACTTTCCTGATGTTAATCGGGTCTTGATTCGCTTGACGCTGCTG", "binding signal": 2.07},
      {"sequence": "CCGATTAACATCAGGCAATGCCCTGATGTTAATCGGGTCTTGATTCGCTTGACGCTGCTG", "binding signal": 1.31},
      {"sequence": "CCGATTAACATCAAAATTTTCCATGATGTTAATCGGGTCTTGATTCGCTTGACGCTGCTG", "binding signal": 1.14},
      {"sequence": "CCGATTAACATCAAGAATTTCCGTGATGTTAATCGGGTCTTGATTCGCTTGACGCTGCTG", "binding signal": 1.89},
      {"sequence": "CCGATTAACATCAAGGAATCTCCTGATGTTAATCGGGTCTTGATTCGCTTGACGCTGCTG", "binding signal": 1.78},
      {"sequence": "CCGATTAACATCAGGAATTGCCATGATGTTAATCGGGTCTTGATTCGCTTGACGCTGCTG", "binding signal": 1.02},
      {"sequence": "CCGATTAACATCAAGGAAGTTCCTGATGTTAATCGGGTCTTGATTCGCTTGACGCTGCTG", "binding signal": 2.07},
      {"sequence": "CCGATTAACATCACGGATTTTCCTGATGTTAATCGGGTCTTGATTCGCTTGACGCTGCTG", "binding signal": 3.35},
      {"sequence": "CCGATTAACATCAAACCCTACTGTGATGTTAATCGGGTCTTGATTCGCTTGACGCTGCTG", "binding signal": 1.19},
      {"sequence": "CCGATTAACATCAGGAAATTTCATGATGTTAATCGGGTCTTGATTCGCTTGACGCTGCTG", "binding signal": 1.4},
      {"sequence": "CCGATTAACATCACGGACTGCCCTGATGTTAATCGGGTCTTGATTCGCTTGACGCTGCTG", "binding signal": 1.7},
      {"sequence": "CCGATTAACATCAAATTTCCGGATGATGTTAATCGGGTCTTGATTCGCTTGACGCTGCTG", "binding signal": 1.25},
      {"sequence": "CCGATTAACATCACGGACTCTCCTGATGTTAATCGGGTCTTGATTCGCTTGACGCTGCTG", "binding signal": 2.26},
      {"sequence": "CCGATTAACATCAAAAATCCGGTTGATGTTAATCGGGTCTTGATTCGCTTGACGCTGCTG", "binding signal": 1.32},
      {"sequence": "CCGATTAACATCACGGCAATTCCTGATGTTAATCGGGTCTTGATTCGCTTGACGCTGCTG", "binding signal": 1.38},
      {"sequence": "CCGATTAACATCACGGAAAATTCTGATGTTAATCGGGTCTTGATTCGCTTGACGCTGCTG", "binding signal": 1.15},
      {"sequence": "CCGATTAACATCAGGAGTTGCCCTGATGTTAATCGGGTCTTGATTCGCTTGACGCTGCTG", "binding signal": 3.13},
      {"sequence": "CCGATTAACATCACGGAAATGCCTGATGTTAATCGGGTCTTGATTCGCTTGACGCTGCTG", "binding signal": 1.48},
      {"sequence": "CCGATTAACATCAAAATTCCGGATGATGTTAATCGGGTCTTGATTCGCTTGACGCTGCTG", "binding signal": 1.54},
      {"sequence": "CCGATTAACATCAGGATATGCCCTGATGTTAATCGGGTCTTGATTCGCTTGACGCTGCTG", "binding signal": 1.7},
      {"sequence": "CCGATTAACATCACGGATTGCCCTGATGTTAATCGGGTCTTGATTCGCTTGACGCTGCTG", "binding signal": 1.2},
      {"sequence": "CCGATTAACATCAGGAAACGCCCTGATGTTAATCGGGTCTTGATTCGCTTGACGCTGCTG", "binding signal": 3.05},
      {"sequence": "CCGATTAACATCAAGGAGTTTCCTGATGTTAATCGGGTCTTGATTCGCTTGACGCTGCTG", "binding signal": 2.55},
      {"sequence": "CCGATTAACATCACGGGTTGCCCTGATGTTAATCGGGTCTTGATTCGCTTGACGCTGCTG", "binding signal": 1.04},
      {"sequence": "CCGATTAACATCACGGTCTTTCCTGATGTTAATCGGGTCTTGATTCGCTTGACGCTGCTG", "binding signal": 2.62},
      {"sequence": "CCGATTAACATCACGGAGATTCCTGATGTTAATCGGGTCTTGATTCGCTTGACGCTGCTG", "binding signal": 2.72},
      {"sequence": "CCGATTAACATCACGGAACTTCCTGATGTTAATCGGGTCTTGATTCGCTTGACGCTGCTG", "binding signal": 2.23},
      {"sequence": "CCGATTAACATCAGGAGATTCCATGATGTTAATCGGGTCTTGATTCGCTTGACGCTGCTG", "binding signal": 1.66},
      {"sequence": "CCGATTAACATCACGGACATTCCTGATGTTAATCGGGTCTTGATTCGCTTGACGCTGCTG", "binding signal": 1.97},
      {"sequence": "CCGATTAACATCACTAAAATTCCTGATGTTAATCGGGTCTTGATTCGCTTGACGCTGCTG", "binding signal": 1.03},
      {"sequence": "CCGATTAACATCACGGCAAGTCCTGATGTTAATCGGGTCTTGATTCGCTTGACGCTGCTG", "binding signal": 1.46},
      {"sequence": "CCGATTAACATCAAGGATTGCCCTGATGTTAATCGGGTCTTGATTCGCTTGACGCTGCTG", "binding signal": 1.51},
      {"sequence": "CCGATTAACATCAAGGAAAAGCCTGATGTTAATCGGGTCTTGATTCGCTTGACGCTGCTG", "binding signal": 1.11},
      {"sequence": "CCGATTAACATCAGGCAAAACCCTGATGTTAATCGGGTCTTGATTCGCTTGACGCTGCTG", "binding signal": 3.28},
      {"sequence": "CCGATTAACATCAGGAAATATCCTGATGTTAATCGGGTCTTGATTCGCTTGACGCTGCTG", "binding signal": 1.24},
      {"sequence": "CCGATTAACATCACTAAATTTCCTGATGTTAATCGGGTCTTGATTCGCTTGACGCTGCTG", "binding signal": 1.07}
    ]}
  ]
}
